The entries come from a sample that favours hits as a whole.
RMI FANCM FP: RMI-FANCM interaction inhibition; Fluorescence polarization, RMI core complex with F-MM2 peptide; stronger effect = lower value; FP signal (polarization) at 33 µM; actives 0.58% (n = 70,000); in the data active = FP signal below about 40
* hit, by the source's call; ! = a repeat was not active.

What do the screens show for `O=C(NCCCS(=O)(=O)N1CCN(c2ccccn2)CC1)c1ccccn1`?
RMI FANCM FP: 60

How did COc1ccc(CN2CCN(C(c3ccc(F)cc3)c3ccc(F)cc3)CC2)c(OC)c1OC do in these assays?
RMI FANCM FP: 65

Results for COc1ccc(Cl)cc1C(=O)Nc1ccc2c(c1)CN(C(=O)c1ccccc1)CC2 ?
RMI FANCM FP: 69

What do the screens show for `CC(=O)OC[C@H]1O[C@@H](OCc2ccccc2)[C@H](OC(C)=O)[C@@H](OC(C)=O)[C@@H]1OC(C)=O`?
RMI FANCM FP: 54

Results for C=Cc1ccc(CSc2nccn3nc(-c4ccc(F)cc4)cc23)cc1 ?
RMI FANCM FP: 34*

What do the screens show for `CC(=O)NC(=O)/C(C#N)=C/N1CCN(c2ccccc2)CC1`?
RMI FANCM FP: 53

What do the screens show for `Cc1cccc2[nH]c(SCC(=O)N3CCCCC3)nc12`?
RMI FANCM FP: 61

How did O=C(CCN1C(=O)/C(=C\c2ccco2)SC1=S)Nc1cccc(Br)c1 do in these assays?
RMI FANCM FP: 9*

Results for OCCN=Cc1cc(Cl)cc(Cl)c1O ?
RMI FANCM FP: 36

Results for CCOC(=O)c1c(C)oc2c1c1c(c3ccccc32)OCN(C2CCCCC2)C1 ?
RMI FANCM FP: 31*

What do the screens show for `COC(=O)c1sccc1N/C=C(\C#N)C(=O)c1ccco1`?
RMI FANCM FP: 59

What do the screens show for `CCN1CCc2c(sc(NC(=O)c3ccc([N+](=O)[O-])s3)c2-c2nc3ccccc3s2)C1`?
RMI FANCM FP: 65

Results for N#C/C(=N/Nc1ccc(OC(F)(F)F)cc1)C(=O)c1ccsc1 ?
RMI FANCM FP: 54

What do the screens show for `Cc1noc(-c2ccc(C(F)(F)F)cc2)c1C(=O)NNC(=O)Nc1ccc(Cl)cc1`?
RMI FANCM FP: 55

Results for CC1=C(CCC(=O)O)c2cc3nc(cc4[nH]c(cc5[nH]c(cc1n2)c(C)c5C(C)O)c(C)c4C(C)O)C(C)=C3CCC(=O)O (stereo unspecified) ?
RMI FANCM FP: 34*

How did CCOC(=O)c1cc(-c2ccc(N)cc2)oc1C do in these assays?
RMI FANCM FP: 56

Results for c1c2c(cc3sc(N4CCN(c5nc6cc7c(cc6s5)OCCO7)CC4)nc13)OCCO2 ?
RMI FANCM FP: 63

Results for O=C(O[C@@H]1Cc2c(O)cc(O)cc2O[C@@H]1c1cc(O)c(=O)c2c(O)c(O)cc([C@H]3Oc4cc(O)cc(O)c4C[C@H]3O)c2c1)c1cc(O)c(O)c(O)c1 ?
RMI FANCM FP: 46

What do the screens show for `CSC(=NC(C)(C)C)N/N=C\c1cc(Cl)cc(Cl)c1O`?
RMI FANCM FP: 70

What do the screens show for `Cc1cc(F)ccc1S(=O)(=O)NCC1CCN(C2CCCC2)CC1`?
RMI FANCM FP: 78

How did Cc1ccc(C(CNC(=O)c2ccc(Cl)cc2)N2CCOCC2)cc1 (stereo unspecified) do in these assays?
RMI FANCM FP: 51

What do the screens show for `CCOCC(=O)Nc1cc(-c2ccco2)nn1-c1nc(C)c(C)c(=O)[nH]1`?
RMI FANCM FP: 65

What do the screens show for `CCCc1c2c(cc3c(=O)cc(C(=O)OCC)oc13)CCCC2`?
RMI FANCM FP: 32*

Results for Cc1ccccc1C(=O)NC(CCC(=O)NNC(=O)c1ccc(F)cc1)C(=O)NNC(=O)c1ccc(F)cc1 (stereo unspecified) ?
RMI FANCM FP: 60

How did COc1cc(/C=C\C(=O)NCCn2ncc3c(=O)n(Cc4ccc([N+](=O)[O-])cc4)cnc32)cc(OC)c1OC do in these assays?
RMI FANCM FP: 67

How did Cc1cc(NC(=O)Cc2ccc(F)cc2)n(-c2nc3c(F)cccc3s2)n1 do in these assays?
RMI FANCM FP: 69

Results for C=CCc1cccc(/C=N\Nc2nc(-c3ccc4ccccc4c3)cs2)c1O ?
RMI FANCM FP: 14*

Results for COc1ccc(-c2ccc(N3CCCC(C(=O)NC4CC4)C3)nn2)cc1 (stereo unspecified) ?
RMI FANCM FP: 61

Results for O=C(COc1cccc2ccc(N3CCC(Cc4ccccc4)CC3)nc12)Nc1ccc2c(c1)OCO2 ?
RMI FANCM FP: 56

How did CC(C)(C)NC[C@H](O)COc1cccc2c1CCCC2=O do in these assays?
RMI FANCM FP: 55

How did C=CCn1c(COc2ccc(Cl)c3cccnc23)nnc1SCC(=O)c1ccccc1 do in these assays?
RMI FANCM FP: 69

How did Fc1ccc2nc(NCc3cccnc3)sc2c1 do in these assays?
RMI FANCM FP: 66

How did O=C(/C=C/S(=O)(=O)c1ccc(Br)cc1)c1ccc(Cl)cc1 do in these assays?
RMI FANCM FP: 63

What do the screens show for `O=S(=O)(N/N=C\c1cc(Br)ccc1O)c1ccccc1`?
RMI FANCM FP: 59

Results for CC(C(=O)c1ccc(-c2ccccc2F)cc1)N1CCN(c2ccc(C#N)cc2)CC1 (stereo unspecified) ?
RMI FANCM FP: 25*!

What do the screens show for `Cc1onc(-c2c(Cl)cccc2Cl)c1C(=O)N[C@@H]1C(=O)N2[C@@H]1SC(C)(C)[C@@H]2C(=O)O`?
RMI FANCM FP: 65

What do the screens show for `CCCN1C(=O)C(C)(C)COc2ccc(NC(=O)c3ccc(F)c(F)c3)cc21`?
RMI FANCM FP: 59

What do the screens show for `CC(=O)N(CCn1cccn1)c1nc2ccccc2s1`?
RMI FANCM FP: 63

What do the screens show for `O=C1OC(=O)c2ccc(Br)c3cccc1c23`?
RMI FANCM FP: 56

What do the screens show for `O=C(O)COc1cc(Br)cc(Br)c1O`?
RMI FANCM FP: 61

Results for O=c1[nH]c2c(s1)C(c1ccc(Cl)cc1)C1C3CCC(C3)C1S2 (stereo unspecified) ?
RMI FANCM FP: 16*
